Test results published in PubChem BioAssay (EPA / NIEHS).
Activity calls are given as the source filed them. How the source made its calls: active means hit-call score of the fitted dose curve at least 0.9, where 1 is the maximum; inactive means score below 0.9.

Experiments:
Settings in all cases: mRNA level, 48 h; actives raise or lower the signal
[1] = read-out: Cyclin Dependent Kinase Inhibitor 1A (CDKN1A), CDKN1A (gene 1026); test: LTEA_HepaRG_CDKN1A: Life Technologies and Expression Analysis (LTEA) Assay for Cyclin Dependent Kinase Inhibitor 1A (CDKN1A) using HepaRG (AID 2283450)
Summary of the method: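 Expression quantified by Fluidigm qRT-PCR with ACTB, GAPDH and POLR2A normalization, fitted bidirectionally against 0.5% DMSO. Cells: HepaRG, plated 48 h then treated 48 h in serum-free induction medium, top concentration 100 uM with half-log dilutions.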

[2] = read-out: Cyclin D1 (CCND1), CCND1 (gene 595); test: LTEA_HepaRG_CCND1: Life Technologies and Expression Analysis (LTEA) Assay for Cyclin D1 (CCND1) using HepaRG (AID 2283451)
Summary of the method: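 Expression of CCND1 was quantified by qRT-PCR on Fluidigm arrays using ACTB, GAPDH and POLR2A as reference genes. HepaRG cultures, plated 48 h beforehand, were dosed for 48 h at up to 100 uM (half-log, 8 points) in 0.5% DMSO.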

[3] = read-out: catalase (CAT), CAT (gene 847); test: LTEA_HepaRG_CAT: Life Technologies and Expression Analysis (LTEA) Assay for catalase (CAT) using HepaRG (AID 2283452)
Summary of the method: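 Expression of CAT was quantified by TaqMan qRT-PCR with ACTB/GAPDH/POLR2A normalization after 48 h chemical exposure of HepaRG. Eight-point half-log series, top 100 uM, in 0.5% DMSO; gain or loss fitted against vehicle.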

[4] = read-out: flavin-containing dimethylaniline monooxygenases 3 (FMO3), FMO3 (gene 2328); test: LTEA_HepaRG_FMO3: Life Technologies and Expression Analysis (LTEA) Assay for flavin-containing dimethylaniline monooxygenases 3 (FMO3) using HepaRG (AID 2283453);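 on AC50: differentiated human HepaRG liver cells in serum-free induction medium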
Summary of the method: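 Differentiated HepaRG cells in serum-free induction medium, exposed 48 h in duplicate to 8 half-log concentrations up to 100 uM in 0.5% DMSO. FMO3 mRNA by qRT-PCR, normalized to ACTB, GAPDH, POLR2A; bidirectional fit vs DMSO.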

[5] = read-out: Cytochrome P450 (CYP1A1), CYP1A1 (gene 1543); test: LTEA_HepaRG_CYP1A1: Life Technologies and Expression Analysis (LTEA) Assay for Cytochrome P450 (CYP1A1) using HepaRG (AID 2283454)
Summary of the method: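 CYP1A1 transcript levels measured by Fluidigm qRT-PCR against three housekeeping genes, 48 h after chemical dosing of human HepaRG cells (highest concentration 100 uM, half-log steps, 0.5% DMSO vehicle). Gain or loss of signal fitted relative to DMSO.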

[6] = read-out: CFLAR gene, CFLAR (gene 8837); test: LTEA_HepaRG_CFLAR: Life Technologies and Expression Analysis (LTEA) Assay for CFLAR gene using HepaRG (AID 2283455)
Summary of the method: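 HepaRG, 48 h exposure, 8-pt conc-response (100 uM top, half-log), 0.5% DMSO vehicle, duplicates. CFLAR expression by qRT-PCR; ACTB/GAPDH/POLR2A normalization; gain or loss fit vs DMSO baseline.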

[7] = read-out: Forkhead box O1 (FOXO1), FOXO1 (gene 2308); test: LTEA_HepaRG_FOXO1: Life Technologies and Expression Analysis (LTEA) Assay for Forkhead box O1 (FOXO1) using HepaRG (AID 2283456)
Summary of the method: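 Readout is FOXO1 transcript level by multiplexed qRT-PCR against three housekeeping genes, curve-fitted in both directions relative to 0.5% DMSO vehicle. Human HepaRG cultures received chemicals for 48 h, up to 100 uM in half-log steps.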

[8] = read-out: growth arrest and DNA damage 45 (GADD45A), GADD45A (gene 1647); test: LTEA_HepaRG_GADD45A: Life Technologies and Expression Analysis (LTEA) Assay for growth arrest and DNA damage 45 (GADD45A) using HepaRG (AID 2283458)
Summary of the method: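 Differentiated HepaRG cells exposed 48 h in serum-free induction medium to 8 concentrations, top 100 uM in half-log steps, 0.5% DMSO. GADD45A mRNA quantified by qRT-PCR, normalized to ACTB, GAPDH and POLR2A; bidirectional fit versus DMSO.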

[9] = read-out: ABC Transporter (ABCB1), ABCB1 (gene 5243); test: LTEA_HepaRG_ABCB1: Life Technologies and Expression Analysis (LTEA) Assay for ABC Transporter (ABCB1) using HepaRG (AID 2283460)
Summary of the method: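 Expression of ABCB1 was quantified by qRT-PCR against three housekeeping genes after human HepaRG cultures received test chemicals for 48 hours. Concentrations spanned eight half-log steps topping at 100 uM in 0.5% DMSO; gain or loss of signal was fitted relative to vehicle.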

[10] = read-out: growth arrest and DNA damage 45 (GADD45B), GADD45B (gene 4616); test: LTEA_HepaRG_GADD45B: Life Technologies and Expression Analysis (LTEA) Assay for growth arrest and DNA damage 45 (GADD45B) using HepaRG (AID 2283461)
Summary of the method: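 Transcript level quantified by Fluidigm TaqMan qRT-PCR with three housekeeping genes for normalization, analyzed for up- or down-regulation against 0.5% DMSO. HepaRG cultures dosed 48 h at eight half-log concentrations up to 100 uM, duplicates.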

[11] = read-out: ABC Transporter (ABCC3), ABCC3 (gene 8714); test: LTEA_HepaRG_ABCC3: Life Technologies and Expression Analysis (LTEA) Assay for ABC Transporter (ABCC3) using HepaRG (AID 2283462)
Summary of the method: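 Transcript level by TaqMan qRT-PCR, normalised to three housekeeping genes, fitted in both directions relative to vehicle. Chemicals tested in duplicate at eight half-log concentrations up to 100 uM for 48 h on HepaRG cells (0.5% DMSO).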

[12] = read-out: ABC Transporter (ABCB11), ABCB11 (gene 8647); test: LTEA_HepaRG_ABCB11: Life Technologies and Expression Analysis (LTEA) Assay for ABC Transporter (ABCB11) using HepaRG (AID 2283463)
Summary of the method: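 ABCB11 transcript levels are read by Fluidigm TaqMan qRT-PCR after 48 h chemical treatment of human HepaRG cells. Concentrations span 100 uM downward in half-log steps with 0.5% DMSO; gain or loss is fitted against DMSO controls.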

[13] = read-out: Broad substrate specificity ATP-binding cassette transporter ABCG2 (Homo sapiens) (UniProt Q9UNQ0); test: LTEA_HepaRG_ABCG2: Life Technologies and Expression Analysis (LTEA) Assay for ABC Transporter (ABCG2) using HepaRG (AID 2283465)
Summary of the method: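 Read-out is ABCG2 mRNA induction or loss quantified by qRT-PCR after 48 h chemical treatment of human HepaRG cells, normalized to three housekeeping genes. Concentrations reached 100 uM top in half-log steps; fitting was bidirectional against 0.5% DMSO.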

[14] = read-out: ATP-citrate lyase (ACLY), ACLY (gene 47); test: LTEA_HepaRG_ACLY: Life Technologies and Expression Analysis (LTEA) Assay for ATP-citrate lyase (ACLY) using HepaRG (AID 2283466)
Summary of the method: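 HepaRG, 48 h exposure, 8-pt half-log dilutions (top 100 uM), 0.5% DMSO. Readout: ACLY mRNA, TaqMan qRT-PCR, housekeeping-normalized (ACTB/GAPDH/POLR2A). Bidirectional curve fit vs DMSO.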

[15] = read-out: Peroxisomal acyl-coenzyme A oxidase 1 (ACOX1) gene, ACOX1 (gene 51); test: LTEA_HepaRG_ACOX1: Life Technologies and Expression Analysis (LTEA) Assay for Peroxisomal acyl-coenzyme A oxidase 1 (ACOX1) gene using HepaRG (AID 2283467)
Summary of the method: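 Measured by qRT-PCR against three housekeeping genes: ACOX1 transcript change in human HepaRG cells after 48 h dosing. Concentrations ran up to 100 uM in half-log steps. Curves were fitted bidirectionally relative to 0.5% DMSO.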

[16] = read-out: Bcl-2 (BAD) gene, BAD (gene 572); test: LTEA_HepaRG_BAD: Life Technologies and Expression Analysis (LTEA) Assay for Bcl-2 (BAD) gene using HepaRG (AID 2283469)
Summary of the method: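 BAD transcript change, measured by qRT-PCR against three housekeeping genes and fitted in both directions relative to 0.5% DMSO, after 48 h chemical treatment of human HepaRG liver cells at concentrations up to 100 uM.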

[17] = read-out: ABC Transporter (ABCC2), ABCC2 (gene 1244); test: LTEA_HepaRG_ABCC2: Life Technologies and Expression Analysis (LTEA) Assay for ABC Transporter (ABCC2) using HepaRG (AID 2283464)
Summary of the method: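 Endpoint is ABCC2 transcript level from qRT-PCR, normalized to three housekeeping genes and fitted bidirectionally relative to DMSO. Human HepaRG cells received test chemical for 48 h at up to 100 uM (8 points, half-log steps, 0.5% DMSO), duplicate wells.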

[18] = read-out: Forkhead box O3 (FOXO3), FOXO3 (gene 2309); test: LTEA_HepaRG_FOXO3: Life Technologies and Expression Analysis (LTEA) Assay for Forkhead box O3 (FOXO3) using HepaRG (AID 2283459)
Summary of the method: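 HepaRG, 48 h post-dose; 8 conc., half-log from 100 uM, 0.5% DMSO, duplicates; serum-free induction medium. Readout: FOXO3 mRNA, TaqMan qRT-PCR, housekeeping-normalized. Bidirectional curve fit vs DMSO baseline.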

Measured: AC50

Chain of Broad substrate specificity ATP-binding cassette transporter ABCG2 (Homo sapiens) (Q9UNQ0 whole entry, looked up): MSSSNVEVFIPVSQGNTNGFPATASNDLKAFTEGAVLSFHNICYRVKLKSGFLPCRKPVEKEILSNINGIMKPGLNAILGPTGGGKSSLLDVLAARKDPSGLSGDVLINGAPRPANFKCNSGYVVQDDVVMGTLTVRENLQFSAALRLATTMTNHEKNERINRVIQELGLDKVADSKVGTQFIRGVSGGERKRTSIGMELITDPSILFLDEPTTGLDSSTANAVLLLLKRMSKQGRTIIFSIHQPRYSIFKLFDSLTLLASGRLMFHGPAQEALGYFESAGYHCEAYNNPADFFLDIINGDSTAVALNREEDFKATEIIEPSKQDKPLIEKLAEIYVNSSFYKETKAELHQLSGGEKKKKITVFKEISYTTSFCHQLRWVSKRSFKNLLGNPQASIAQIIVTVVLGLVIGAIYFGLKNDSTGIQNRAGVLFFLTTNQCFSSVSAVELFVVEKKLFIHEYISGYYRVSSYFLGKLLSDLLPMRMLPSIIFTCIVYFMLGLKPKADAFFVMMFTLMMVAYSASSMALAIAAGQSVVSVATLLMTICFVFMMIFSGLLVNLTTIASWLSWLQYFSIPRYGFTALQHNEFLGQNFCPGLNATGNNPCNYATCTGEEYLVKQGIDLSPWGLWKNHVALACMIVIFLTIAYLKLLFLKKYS

COc1cc(Cl)c(OC)cc1Cl
active: [5] 27.9 µM
not listed: [17] | [18]
inactive: all other assays above

CCCCOCN(C(=O)CCl)c1c(CC)cccc1CC
active: [5] 74 µM | [9] 83.7 µM
not listed: [8] | [18]
inactive: all other assays above

CN=C=S
not listed: [8]
inactive: all other assays above

COC(=O)N(C(=O)N1CO[C@@]2(C(=O)OC)Cc3cc(Cl)ccc3C2=N1)c1ccc(OC(F)(F)F)cc1
active: [3] 40 µM | [4] 40 µM | [5] 5.08 µM | [6] 29.8 µM | [10] 8.78 µM | [12] 40 µM | [15] 40 µM
not listed: [8] | [18]
inactive: all other assays above
